# According to PubChem BioAssay (NCATS):
# Values without a mark were called inactive. Results filed as inconclusive are left out. The list shows a part of the results. Calls of active or inactive are those of the source. Unless noted, calls come from the whole dose curve; as a rule, active = well fitted inhibition curve with a large enough effect; inconclusive = small, poorly fitted or top-dose-only effect; inactive = flat fitted curve, though single readings scatter.
# Columns and labels:
# [1] = target: Fructose-bisphosphate aldolase A (Oryctolagus cuniculus) (UniProt P00883); assay: qHTS Assay for Inhibitors of Fructose-1,6-bisphosphate Aldolase from Giardia Lamblia: Rabbit FBPA Selectivity (AID 2794); note: % is set by controls: 0 for no effect and ±100 for the full control effect; nearly all actives have a fitted effect of over 60% in size
# How it was run: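 Glyceraldehyde-3-phosphate-coupled detection measures rabbit Class I aldolase turnover via AmpLite Red fluorescence. Compounds (final up to 57.5 uM) preincubated 10 min; signal read 20 min post-substrate at RT.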
# [2] = qHTS Assay for Inhibitors of Fructose-1,6-bisphosphate Aldolase from Giardia Lamblia: Coupling assay counterscreen confirmation (AID 2795); note: % is set by controls: 0 for no effect and ±100 for the full control effect; nearly all actives have a fitted effect of over 55% in size
# How it was run: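 Concentration-response counterscreen (up to 57.5 uM final) of aldolase-screen hits against coupling enzymes only. Substrate, coupling system and AmpLite Red were added after a 10 min RT preincubation; fluorescence was taken 20 min later at 525/598 nm.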
# [3] = target: Lysosomal acid glucosylceramidase (Homo sapiens) (UniProt P04062); assay: Glucocerebrosidase-p2 (AID 348; in the data active = potency below about 10 µM; note: potency is the fitted concentration of half-maximal effect); conditions: purified GBA, blue fluorogenic substrate, 40 min
# How it was run: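 Normal human glucocerebrosidase (0.2 nM) with blue fluorogenic substrate (80 uM final) in citrate/phosphate pH 5.9 with 10mM sodium taurocholate, 0.01% tween-20; 40 min RT, NaOH/glycine stop; fluorescence Ex 365/Em 440; AC50 from a titration from 0.6 nM upwards.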
# [4] = AP1 Signaling Pathway (AID 357; active = well fitted curve in either direction with a large enough effect, not every such curve was filed as active;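 note: ME-180 reporter cells stimulated with EGF at its EC50 level; % is set by controls: 0 for no effect and ±100 for the full control effect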); conditions: ME-180 AP-1-bla reporter, EGF-induced, beta-lactamase ratio, 5 h; at 7.69 µM (top of the series) unless noted
# How it was run: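 A ratiometric CCF4 readout (405 nm excitation; 460 and 530 nm emission) quantified AP-1-driven beta-lactamase in ME-180 cells after 5 h with compound and EC50 EGF; AC50 values were derived for activators and inhibitors.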
# [5] = target: Cytochrome P450 1A2 (Homo sapiens) (UniProt P05177); assay: p450-cyp1a2 (AID 410; calls by dose curve; note: potency is the fitted concentration of half-maximal effect)
# How it was run: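 Luminescent demethylation readout: Luciferin-ME (100uM, equal to Km) turned over by 20nM CYP1A2 for 60 min at room temperature after NADPH regeneration addition, following 10 min compound preincubation. Normalization used 57 uM furafylline as full inhibition.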
# [6] = NFAT Signaling Pathway (AID 444; active = well fitted curve in either direction with a large enough effect, not every such curve was filed as active;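 note: carbachol stimulus at about its EC50 of 1 µM final; % is set by controls: 0 for no effect and ±100 for the full control effect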); conditions: Jurkat NFAT-bla M1, carbachol, beta-lactamase ratio, 5 h; at 7.69 µM (top of the series) unless noted
# How it was run: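 Jurkat cells with NFAT-driven β-lactamase reporter and co-expressed M1 receptor, stimulated with carbachol (final 1 uM, ~EC50), compound titration, 5 h at 37 °C. CCF4 loaded 1 h at RT; 460/530 nm ratio gave %activity and AC50.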
# [7] = Stat Signaling Pathway (AID 446; active = well fitted curve in either direction with a large enough effect, not every such curve was filed as active;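 note: ME-180 cervical cancer cells given 40 pM IL-6 alongside compound; SIE-controlled beta-lactamase reporter measured as 460/530 nm FRET emission ratio; % is set by controls: 0 for no effect and ±100 for the full control effect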); conditions: ME-180 (cervical carcinoma) SIE beta-lactamase reporter, IL-6 stimulated, 5 h; at 7.69 µM (top of the series) unless noted
# How it was run: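 Normalization used AC90 stimulation (300 pM IL-6) and AC90 inhibition (125 nM pan-JAK inhibitor at 40 pM IL-6). The underlying signal is SIE-driven beta-lactamase in ME-180 cells after 5 h IL-6 exposure with compound.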
# [8] = target: Glucocorticoid receptor (Homo sapiens) (UniProt P04150); assay: GR-GFP Redistribution (AID 450;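 active = compounds whose dose series gives a full or clear partial fitted curve of increased nuclear translocation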; note: potency is the fitted concentration of half-maximal effect); conditions: U2OS GR-GFP nuclear translocation, laser cytometry, 2 h
# [9] = target: Glucocorticoid receptor (Homo sapiens) (UniProt P04150); assay: GR-EFC Redistribution (AID 451; calls by dose curve; note: potency is the fitted concentration of half-maximal effect); conditions: CHO-K1 GR-EFC translocation, beta-gal luminescence, 2 h
# How it was run: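 CHO-K1 cells expressing nuclear EA and GR-ED fragments of b-gal; compounds titrated up to 46 uM final, 2 h at 37 C. GR nuclear translocation read as complemented b-gal luminescence after 1 h RT detection.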
# Fructose-bisphosphate aldolase A (Oryctolagus cuniculus), sequence (P00883 whole entry, looked up): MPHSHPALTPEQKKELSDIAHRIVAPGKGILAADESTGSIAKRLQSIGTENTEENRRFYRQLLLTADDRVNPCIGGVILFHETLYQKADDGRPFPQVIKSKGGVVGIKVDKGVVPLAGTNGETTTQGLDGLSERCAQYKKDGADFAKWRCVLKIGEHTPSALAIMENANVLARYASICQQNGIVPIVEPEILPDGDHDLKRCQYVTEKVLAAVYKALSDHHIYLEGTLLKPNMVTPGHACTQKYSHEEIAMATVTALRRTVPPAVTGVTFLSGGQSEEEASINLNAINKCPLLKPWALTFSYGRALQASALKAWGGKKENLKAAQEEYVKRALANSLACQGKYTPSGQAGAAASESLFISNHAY
# Glucocorticoid receptor (Homo sapiens), sequence (P04150 whole entry, looked up, the tested form may be a part): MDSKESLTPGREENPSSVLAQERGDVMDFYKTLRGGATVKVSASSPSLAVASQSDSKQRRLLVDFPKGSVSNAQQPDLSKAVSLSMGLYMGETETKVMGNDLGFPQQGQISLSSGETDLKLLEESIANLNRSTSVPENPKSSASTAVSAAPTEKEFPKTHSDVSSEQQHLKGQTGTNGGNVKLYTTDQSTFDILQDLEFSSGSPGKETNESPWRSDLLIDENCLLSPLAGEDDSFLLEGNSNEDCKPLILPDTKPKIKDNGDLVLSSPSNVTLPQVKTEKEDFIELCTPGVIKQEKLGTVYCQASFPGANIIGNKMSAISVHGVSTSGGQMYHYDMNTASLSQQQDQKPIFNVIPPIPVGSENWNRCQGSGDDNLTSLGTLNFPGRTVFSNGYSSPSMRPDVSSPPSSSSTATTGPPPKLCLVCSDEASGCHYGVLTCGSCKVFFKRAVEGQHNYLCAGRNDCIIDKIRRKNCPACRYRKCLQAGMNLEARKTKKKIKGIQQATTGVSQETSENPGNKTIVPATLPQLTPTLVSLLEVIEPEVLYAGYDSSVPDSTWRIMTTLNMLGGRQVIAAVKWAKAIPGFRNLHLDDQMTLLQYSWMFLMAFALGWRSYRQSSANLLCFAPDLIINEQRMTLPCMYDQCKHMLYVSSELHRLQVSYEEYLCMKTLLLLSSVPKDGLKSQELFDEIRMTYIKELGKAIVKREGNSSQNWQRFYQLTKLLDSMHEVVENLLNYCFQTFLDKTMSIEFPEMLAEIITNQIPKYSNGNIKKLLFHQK
# Cytochrome P450 1A2 (Homo sapiens), sequence (P05177 whole entry, looked up): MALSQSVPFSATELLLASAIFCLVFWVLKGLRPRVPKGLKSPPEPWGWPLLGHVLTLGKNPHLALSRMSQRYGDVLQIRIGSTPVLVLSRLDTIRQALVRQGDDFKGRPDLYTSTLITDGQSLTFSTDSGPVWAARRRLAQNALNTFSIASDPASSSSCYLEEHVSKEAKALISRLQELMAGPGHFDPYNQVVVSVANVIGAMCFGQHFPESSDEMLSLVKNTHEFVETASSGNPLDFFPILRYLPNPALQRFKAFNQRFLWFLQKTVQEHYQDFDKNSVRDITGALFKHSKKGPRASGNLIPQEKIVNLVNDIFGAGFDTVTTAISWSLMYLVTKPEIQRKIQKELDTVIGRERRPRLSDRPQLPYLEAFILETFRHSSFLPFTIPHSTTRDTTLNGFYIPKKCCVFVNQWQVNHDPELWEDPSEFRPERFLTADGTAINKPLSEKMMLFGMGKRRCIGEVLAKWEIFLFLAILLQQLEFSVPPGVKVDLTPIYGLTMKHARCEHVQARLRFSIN
# Lysosomal acid glucosylceramidase (Homo sapiens), sequence (P04062 whole entry, looked up): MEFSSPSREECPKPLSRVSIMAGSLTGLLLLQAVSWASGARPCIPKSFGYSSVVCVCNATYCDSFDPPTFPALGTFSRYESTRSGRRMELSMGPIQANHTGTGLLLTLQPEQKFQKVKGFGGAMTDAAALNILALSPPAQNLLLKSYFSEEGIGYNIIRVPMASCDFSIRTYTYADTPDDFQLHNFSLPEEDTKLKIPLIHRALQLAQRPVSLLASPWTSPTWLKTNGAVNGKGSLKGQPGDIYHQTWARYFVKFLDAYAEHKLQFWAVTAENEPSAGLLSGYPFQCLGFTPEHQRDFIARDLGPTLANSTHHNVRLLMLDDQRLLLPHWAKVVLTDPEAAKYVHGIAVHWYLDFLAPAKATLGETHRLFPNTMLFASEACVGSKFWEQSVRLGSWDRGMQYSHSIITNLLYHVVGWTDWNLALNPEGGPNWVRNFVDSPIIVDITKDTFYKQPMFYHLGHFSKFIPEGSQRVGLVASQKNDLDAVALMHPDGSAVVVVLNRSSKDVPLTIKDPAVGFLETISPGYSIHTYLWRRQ
compound,measurement,setting,value
Cn1c(=O)[nH]c(=O)c2c1[nH]c(=S)n2Cc1ccccc1,outcome,[1],inactive
COc1ccc(C(=O)NC(=S)N2CCCCC2c2cccnc2)cc1OC (stereo not given),outcome,[1],inactive
same,outcome,[2],inactive
O=S(=O)(O)c1cc(N=Nc2cccc3ccccc23)c(O)c2ncccc12,Potency,[3],> 11.4 µM
same,"activity change, negative = inhibition",[4],-3.71%
same,Potency,[5],0.631 µM (active)
same,"activity change, negative = inhibition",[6],8.38%
same,"activity, negative = inhibition",[7],0.477%
same,Potency,[8],> 46 µM
same,Potency,[9],> 9.22 µM
